According to PubChem BioAssay (Tox21):
Where “and” joins values, the source holds several entries; their conditions need not be identical. Equal entries are not always repeated. Results filed as inconclusive are left out. A call without a number means that no potency is given here. Calls of active or inactive are those of the source. Unless noted, calls come from the whole dose curve; as a rule, active = well fitted curve in the direction sought with a large enough effect in the repeat runs; inconclusive = weak or mixed curves; inactive = no such curve, though single readings can be large; an effect the other way counts as inactive or inconclusive.

Columns and labels:
[1] = qHTS assay to identify small molecule antagonists of the glucocorticoid receptor (GR) signaling pathway - cell viability counter screen (AID 720693); note: nearly all actives have a fitted effect of over 55% in size
[2] = qHTS assay for identifying genotoxic compounds that show differential cytotoxicity against isogenic chicken DT40 cell lines with known DNA damage response pathways - wild type cell line (AID 743012); note: nearly all actives have a fitted effect of over 60% in size; note: potency is the fitted concentration of half-maximal effect
Procedure, shortened: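 Quantitative HTS on parental DT40 cells: 40 h compound treatment at 37 C/5% CO2, with viability then determined by CellTiter-Glo luminescence. Values serve as the DNA repair-proficient reference for differential cytotoxicity.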

[3] = qHTS assay for identifying genotoxic compounds that show differential cytotoxicity against isogenic chicken DT40 cell lines with known DNA damage response pathways - Rad54/Ku70 mutant cell line (AID 743015); note: nearly all actives have a fitted effect of over 60% in size; note: potency is the fitted concentration of half-maximal effect
[4] = target: Androgen receptor (Homo sapiens) (UniProt P10275); assay: qHTS assay to identify small molecule antagonists of the androgen receptor (AR) signaling pathway (AID 743035; active = well fitted inhibition curve with a large enough effect in the signal ratio in the repeat runs, not every such curve was filed as active; the % refers to the signal ratio; note: potency is the fitted concentration of half-maximal effect)
Androgen receptor (Homo sapiens), sequence (P10275 whole entry, looked up): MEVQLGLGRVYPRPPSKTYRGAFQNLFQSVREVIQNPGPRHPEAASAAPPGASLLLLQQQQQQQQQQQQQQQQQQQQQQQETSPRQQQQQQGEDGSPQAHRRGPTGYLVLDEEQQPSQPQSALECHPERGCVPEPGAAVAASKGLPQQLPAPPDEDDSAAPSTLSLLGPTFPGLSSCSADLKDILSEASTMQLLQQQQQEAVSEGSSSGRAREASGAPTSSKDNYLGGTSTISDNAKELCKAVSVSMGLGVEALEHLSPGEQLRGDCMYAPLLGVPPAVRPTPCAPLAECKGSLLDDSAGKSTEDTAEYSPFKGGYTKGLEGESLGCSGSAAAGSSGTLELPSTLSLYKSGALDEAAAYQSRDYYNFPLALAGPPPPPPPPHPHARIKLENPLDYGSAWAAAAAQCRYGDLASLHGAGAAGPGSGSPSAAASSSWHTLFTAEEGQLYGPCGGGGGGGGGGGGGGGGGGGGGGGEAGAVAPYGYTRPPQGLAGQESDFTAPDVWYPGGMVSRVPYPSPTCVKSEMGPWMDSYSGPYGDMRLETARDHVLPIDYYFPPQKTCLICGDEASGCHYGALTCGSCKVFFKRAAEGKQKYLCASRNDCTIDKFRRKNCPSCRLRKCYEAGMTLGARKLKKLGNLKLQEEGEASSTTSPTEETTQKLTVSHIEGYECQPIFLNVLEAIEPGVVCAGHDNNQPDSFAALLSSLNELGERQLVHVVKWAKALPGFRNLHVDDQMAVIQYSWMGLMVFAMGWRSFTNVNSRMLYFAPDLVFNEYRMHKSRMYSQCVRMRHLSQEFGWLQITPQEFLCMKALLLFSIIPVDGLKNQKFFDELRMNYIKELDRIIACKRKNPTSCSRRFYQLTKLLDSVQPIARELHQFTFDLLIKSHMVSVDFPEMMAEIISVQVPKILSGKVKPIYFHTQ
Procedure, shortened: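 Cell line: GeneBLAzer AR-UAS-bla GripTite (HEK293). Stimulus: R1881 added after compound. Exposure: 16 h, 37C, 5% CO2. Readout: LiveBLAzer B/G FRET fluorescence after 2 h at room temperature.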

[5] = target: Androgen receptor (Homo sapiens) (UniProt P10275); assay: qHTS assay to identify small molecule agonists of the androgen receptor (AR) signaling pathway (AID 743036; active = well fitted activation curve with a large enough effect in the signal ratio in the repeat runs, with a control signal flat, not every such curve was filed as active; the % refers to the signal ratio)
Procedure, shortened: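 In this Tox21 qHTS, 2,000 HEK293 AR-bla cells per well were incubated with compounds for 16 h at 37C and 5% CO2. Fluorescence intensity was recorded 2 h after adding LiveBLAzer B/G FRET substrate at room temperature.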

[6] = target: Androgen receptor (Homo sapiens) (UniProt P10275); assay: qHTS assay to identify small molecule agonists of the androgen receptor (AR) signaling pathway using the MDA cell line (AID 743040; note: nearly all actives have a fitted effect of over 20% in size)
Procedure, shortened: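 MDA-kb2 breast carcinoma cells stably carrying an MMTV-driven luciferase reporter (AR- and GR-responsive) were seeded and held 5 h at 37C, 0% CO2, then exposed to compounds in DMSO for 16 h. Luminescence was read 30 min after ONE-Glo addition.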

[7] = qHTS assay to identify small molecule antagonists of the androgen receptor (AR) signaling pathway using the MDA cell line - cell viability counter screen (AID 743041; note: nearly all actives have a fitted effect of over 45% in size)
Procedure, shortened: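 MDA-kb2 AR-luc human breast carcinoma cells (MMTV-luciferase, AR/GR responsive) were treated with compounds plus R1881 agonist for 16 h at 37 °C. Viability was read as CellTiter-Fluor fluorescence in the same wells as the reporter assay.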

[8] = target: Androgen receptor (Homo sapiens) (UniProt P10275); assay: qHTS assay to identify small molecule antagonists of the androgen receptor (AR) signaling pathway using the MDA cell line (AID 743042; note: nearly all actives have a fitted effect of over 55% in size)
Procedure, shortened: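 MDA-kb2 cells (human breast carcinoma, stably carrying an MMTV-luciferase reporter responsive to AR and GR) were plated at 3,000 cells/well and preincubated 5 hr at 37C, then given compound plus R1881 agonist for 16 h. ONE-Glo luminescence was read.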

[9] = qHTS assay for identifying genotoxic compounds that show differential cytotoxicity against isogenic chicken DT40 cell lines with known DNA damage response pathways - Rev3 mutant cell line (AID 743014); note: nearly all actives have a fitted effect of over 55% in size; note: potency is the fitted concentration of half-maximal effect
[10] = qHTS assay to identify small molecule antagonists of the androgen receptor (AR) signaling pathway - cell viability counter screen (AID 743033; note: nearly all actives have a fitted effect of over 45% in size)

CC(C)(C)NCC(O)c1cc(Cl)c(N)c(Cl)c1 (stereo not given)
Potency [1]: inactive | Potency [2]: inactive | Potency [3]: inactive | Potency [4]: inactive | outcome [5]: inactive | Potency [6]: inactive | Potency [7]: inactive | outcome [8]: inactive

COc1cc(OC)nc(Oc2cccc(Oc3nc(OC)cc(OC)n3)c2C(=O)O)n1
Potency [1]: inactive | Potency [9]: inactive | Potency [3]: inactive | Potency [10]: inactive | Potency [4]: inactive | outcome [5]: inactive | Potency [6]: inactive | Potency [7]: inactive | outcome [8]: inactive

O=C(CCCN1CCC(n2c(=O)[nH]c3ccccc32)CC1)c1ccc(F)cc1
Potency [1]: inactive | Potency [2]: 12.7 µM (active) | Potency [3]: 10.1 µM (active) | Potency [10]: inactive | Potency [4]: inactive | outcome [5]: inactive | Potency [6]: inactive | Potency [7]: inactive | outcome [8]: inactive

Nc1cnn(-c2ccccc2)c(=O)c1Cl
Potency [1]: inactive | Potency [2]: inactive | Potency [3]: inactive | Potency [10]: inactive | Potency [7]: inactive

COC(=O)c1c(C(F)F)nc(C(F)(F)F)c(C2=NCCS2)c1CC(C)C
Potency [1]: inactive | Potency [9]: 61.1 µM (active) | Potency [3]: 61.1 µM (active) | Potency [10]: inactive | Potency [4]: inactive | outcome [5]: inactive | Potency [6]: inactive | Potency [7]: inactive | outcome [8]: inactive

C#CCN1C(=O)COc2cc(F)c(N3C(=O)C4=C(CCCC4)C3=O)cc21
Potency [1]: inactive | Potency [2]: 61.1 µM (active) | Potency [10]: inactive | outcome [5]: inactive | Potency [6]: inactive | Potency [7]: inactive

CCCCC(=O)Cl
Potency [1]: inactive | Potency [2]: inactive | Potency [3]: inactive | Potency [10]: inactive | Potency [7]: inactive

CC(=O)Nc1cc([As](=O)(O)O)ccc1O
Potency [1]: inactive | Potency [2]: inactive | Potency [3]: inactive | Potency [7]: inactive

Cc1cc(C)nc(Nc2ccccc2)n1
Potency [1]: inactive | Potency [2]: inactive | Potency [10]: inactive | Potency [7]: inactive

COc1cccc(C(=O)NN(C(=O)c2cc(C)cc(C)c2)C(C)(C)C)c1C
Potency [1]: inactive | Potency [9]: 68.6 µM (active) | Potency [3]: 61.1 µM (active) | Potency [10]: inactive

CCC(C)n1c(=O)[nH]c(C)c(Br)c1=O (stereo not given)
Potency [1]: inactive | Potency [2]: inactive | Potency [3]: inactive | Potency [10]: inactive | Potency [7]: inactive

OCCSCSCCO
Potency [1]: inactive | Potency [9]: inactive | Potency [3]: inactive | Potency [10]: inactive | Potency [7]: inactive

NC1=NC(=O)C(c2ccccc2)O1 (stereo not given)
Potency [1]: inactive | Potency [2]: inactive | Potency [3]: inactive | Potency [10]: inactive | Potency [7]: inactive

CN1CCN(C(=O)O[C@H]2c3nccnc3C(=O)N2c2ccc(Cl)cn2)CC1
Potency [1]: inactive | Potency [2]: inactive | Potency [3]: inactive | Potency [10]: inactive | Potency [7]: inactive

CCOP(=S)(OCC)SCSc1ccc(Cl)cc1
Potency [1]: inactive | Potency [2]: inactive | Potency [3]: inactive | Potency [10]: inactive | Potency [7]: inactive

COc1cc(C[C@@H](C)N)c(OC)cc1C
Potency [1]: inactive | Potency [9]: inactive | Potency [3]: inactive | Potency [10]: inactive | Potency [7]: inactive

O=[N+]([O-])c1cccc(O)c1
Potency [1]: inactive | Potency [2]: inactive | Potency [3]: inactive | Potency [10]: inactive | Potency [7]: inactive

CC1(C)COP(Oc2ccccc2)OC1
Potency [1]: inactive | Potency [9]: inactive | Potency [3]: inactive | Potency [10]: inactive | Potency [4]: inactive | outcome [5]: inactive | Potency [6]: inactive | Potency [7]: inactive | outcome [8]: inactive

Nc1ccccc1Cl
Potency [1]: inactive | Potency [9]: inactive | Potency [3]: inactive | Potency [10]: inactive | Potency [4]: inactive | outcome [5]: inactive | Potency [6]: inactive | Potency [7]: inactive | outcome [8]: inactive

CCCSC(=O)N(CCC)CCC
Potency [1]: inactive | Potency [9]: inactive | Potency [3]: inactive | Potency [10]: inactive

O=c1oc2ccccc2c(O)c1C1CCCc2ccccc21 (stereo not given)
Potency [1]: inactive | Potency [9]: inactive | Potency [3]: inactive | Potency [10]: inactive | Potency [7]: inactive

CCN(CC)C(=O)[C@@H]1C=C2c3cccc4[nH]cc(c34)C[C@H]2N(C)C1
Potency [1]: inactive | Potency [9]: 101 µM (active) and 23.7 µM (active) | Potency [3]: 31.9 µM (active) and 11.9 µM (active) | Potency [10]: inactive | Potency [7]: inactive

CCc1cc2c(s1)-n1c(C)nnc1CN=C2c1ccccc1Cl
Potency [1]: inactive | Potency [9]: inactive | Potency [10]: inactive | Potency [7]: inactive

O=CNC(N1CCN(C(NC=O)C(Cl)(Cl)Cl)CC1)C(Cl)(Cl)Cl (stereo not given)
Potency [1]: inactive | Potency [9]: 61.1 µM (active) | Potency [10]: inactive | Potency [4]: 6.16 µM (active) | outcome [5]: inactive | Potency [6]: inactive | Potency [7]: inactive | outcome [8]: inactive

N#CCBr
Potency [1]: inactive | Potency [9]: inactive | Potency [3]: inactive | Potency [10]: inactive | Potency [7]: inactive

C[C@]1(O)CC[C@H]2[C@@H]3CCC4=CC(=O)CC[C@]4(C)[C@@]3(F)[C@@H](O)C[C@@]21C
Potency [1]: inactive | Potency [9]: inactive | Potency [3]: inactive | Potency [10]: inactive | Potency [7]: inactive

CN(C)CCc1ccc(O)cc1
Potency [1]: inactive | Potency [9]: inactive | Potency [3]: inactive | Potency [7]: inactive

N#CCNCC#N
Potency [1]: inactive | Potency [9]: inactive | Potency [3]: inactive | Potency [10]: inactive | Potency [7]: inactive

CCOc1nc(C(Cl)(Cl)Cl)ns1
Potency [1]: inactive | Potency [9]: inactive | Potency [3]: inactive | Potency [10]: inactive | Potency [7]: inactive

O=C(Oc1ccc(Br)cc1)N1CCN2CCC1CC2
Potency [1]: inactive | Potency [9]: 54.5 µM (active) | Potency [3]: 61.1 µM (active) | Potency [10]: inactive | Potency [7]: inactive

CC(C)(C)C(=O)C(Oc1ccc(Cl)cc1)n1cncn1 (stereo not given)
Potency [1]: inactive | Potency [9]: 30.6 µM (active) | Potency [3]: 30.6 µM (active) | Potency [10]: inactive | Potency [7]: inactive

O=C(CCN1CC1)OCC(CO)(COC(=O)CCN1CC1)COC(=O)CCN1CC1
Potency [1]: inactive | Potency [9]: inactive | Potency [3]: inactive | Potency [10]: inactive | Potency [7]: inactive

Nc1n[nH]c(N)n1
Potency [1]: inactive | Potency [9]: inactive | Potency [10]: inactive | Potency [7]: inactive

ClCC(Cl)Cl
Potency [1]: inactive | Potency [9]: inactive | Potency [3]: inactive | Potency [10]: inactive | Potency [7]: inactive

Cc1nnc2n1-c1sc(CCC(=O)N3CCOCC3)cc1C(c1ccccc1Cl)=NC2
Potency [1]: inactive | Potency [9]: inactive | Potency [3]: inactive | Potency [10]: inactive | Potency [7]: inactive

O=C(NCO)NCO
Potency [1]: inactive | Potency [9]: inactive | Potency [3]: inactive | Potency [10]: inactive | Potency [7]: inactive

CCC1(c2ccccc2)C(=O)NC(=O)NC1=O
Potency [1]: inactive | Potency [9]: inactive | Potency [3]: inactive | Potency [10]: inactive | Potency [7]: inactive

CC(CC(C#N)(c1ccccc1)c1ccccc1)N(C)C (stereo not given)
Potency [1]: inactive | Potency [9]: 54.2 µM (active) | Potency [3]: 48.3 µM (active) | Potency [10]: inactive | Potency [7]: inactive

O=C(O)c1cccc(Cl)c1
Potency [1]: inactive | Potency [9]: inactive | Potency [3]: inactive | Potency [10]: inactive | Potency [7]: inactive

CNC(=O)Oc1cccc(C(C)C)c1
Potency [1]: inactive | Potency [9]: inactive | Potency [3]: inactive | Potency [10]: inactive | Potency [7]: inactive
